Assay results published in PubChem BioAssay (Tox21).
Records with an inconclusive call do not appear. Activity calls are given as the source filed them. Unless noted, calls follow the shape of the dose curve; as a rule, active = well fitted curve in the direction sought with a large enough effect in the repeat runs; inconclusive = weak or mixed curves; inactive = no such curve, though single readings can be large; an effect the other way counts as inactive or inconclusive.

Legend:
[1] = qHTS assay for small molecule agonists of the p53 signaling pathway (AID 651631; calls by dose curve; also: nearly all actives have a fitted effect of over 15% in size)
Procedure, shortened: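 Agonist mode screen using a stably integrated beta-lactamase gene under p53 response elements in HCT-116 cells. Compound exposure lasts 16 h at 37 °C; fluorescence intensity is measured following 2 h FRET substrate loading.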

[2] = qHTS assay for small molecules that induce genotoxicity in human embryonic kidney cells expressing luciferase-tagged ATAD5 (AID 651632); also: nearly all actives have a fitted effect of over 15% in size
Procedure, shortened: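 ATAD5-luc HEK293T, 2,000 cells/well; cpd or DMSO pin-transferred; 16 hr, 37C/5% CO2; Amplite 30 min RT; luminescence.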

[3] = qHTS assay for small molecule agonists of the p53 signaling pathway - cell viability (AID 651633; calls by dose curve;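 also: p53RE-bla HCT reporter cells with a stable beta-lactamase p53 reporter; series mostly up to about 83 µM; nearly all actives have a fitted effect of over 30% in size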)
Procedure, shortened: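 p53RE-bla cells, seeded at 4,000 per well and rested 5 h at 37 C/5% CO2, received compounds in DMSO for 16 h at 37 C. CellTiter-Glo was then added, and luminescence was read after 30 min at room temperature to gauge cytotoxicity.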

[4] = qHTS assay for small molecules that induce genotoxicity in human embryonic kidney cells expressing luciferase-tagged ATAD5 - cell viability (AID 651634; calls by dose curve; also: nearly all actives have a fitted effect of over 25% in size)
Procedure, shortened: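 Fluorescence from CellTiter-Fluor, reporting protease activity within live cells, served as the viability read-out. HEK293T cells carrying luciferase-tagged ATAD5 had been treated with compound for 15.5 hr at 37C.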

[5] = qHTS assay for small molecule disruptors of the mitochondrial membrane potential - cell viability (AID 720634; calls by dose curve;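 also: human HepG2 liver cancer cells; series mostly up to about 83 µM; nearly all actives have a fitted effect of over 20% in size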)
Procedure, shortened: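 Cells: HepG2, 2,000/well, attached overnight. Compound 1 hr, 37 C/5% CO2. +m-MPI dye, +CellTiter-Glo 30 min RT. Readout: luminescence (ATP).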

[6] = qHTS assay to test for compound auto fluorescence at 590 nm (red) in HepG2 cells (AID 720674)
Procedure, shortened: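 Rose Bengal sodium served as the red fluorophore standard. HepG2 monolayers (overnight attachment, MEM with 10% FBS) were exposed to test compounds for 1 hr at 37 C and read at Ex 540/Em 590 nm.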

[7] = qHTS assay to test for compound auto fluorescence at 535 nm (green) in HepG2 cells (AID 720675)
[8] = qHTS assay to test for compound auto fluorescence at 460 nm (blue) in HEK293 cells (AID 720678)
Procedure, shortened: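 Blue-channel (Ex/Em 405/460 nm) intensity measured in HEK293 cultures after overnight compound exposure at 37C; signal expressed relative to triamterene. Cells plated 2,000 per well in 10% dialyzed FBS medium and allowed 4-5 hr to attach.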

[9] = qHTS assay to test for compound auto fluorescence at 590 nm (red) in HEK293 cells (AID 720679)
Procedure, shortened: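 Red-channel autofluorescence (Ex/Em 540/590 nm; Rose Bengal sodium reference) was measured after overnight 37C, 5% CO2 exposure of attached HEK293 cells, 2,000 per well in medium with 10% dialyzed FBS.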

[10] = qHTS assay to test for compound auto fluorescence at 535 nm (green) in HEK293 cells (AID 720680)
[11] = qHTS assay to test for compound auto fluorescence at 460 nm (blue) in HEK293 cell free culture (AID 720681)
Procedure, shortened: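 Test compounds were pinned into cell-free culture medium (DMEM with 10% FBS) and fluorescence was read directly at Ex/Em 405/460 nm. Signals were expressed as fluorescence equivalents of triamterene, with DMSO vehicle as control.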

[12] = qHTS assay to test for compound auto fluorescence at 590 nm (red) in HEK293 cell free culture (AID 720683)
Procedure, shortened: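 Tox21 10K library compounds were pinned into cell-free DMEM with 10% FBS and fluorescence was read at excitation 540 nm. Activity is expressed as Rose Bengal sodium equivalency.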

[13] = qHTS assay to test for compound auto fluorescence at 590 nm (red) in HepG2 cell free culture (AID 720684)
Procedure, shortened: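 Red fluorescence (540 nm excitation, 590 nm emission) was measured after compound transfer into cell-free MEM supplemented with 10% FBS. Values are equivalencies against Rose Bengal sodium.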

[14] = qHTS assay to test for compound auto fluorescence at 535 nm (green) in HepG2 cell free culture (AID 720686)
[15] = qHTS assay to test for compound auto fluorescence at 460 nm (blue) in HepG2 cells (AID 720687)
Procedure, shortened: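 Cells (2,000/well in MEM with 10% FBS) attached overnight at 37 C, then were exposed to compound or DMSO for 1 hr at 37 C, 5% CO2. Fluorescence read at Ex/Em 405/460 nm, expressed as triamterene-equivalent signal.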

[16] = biological target: Glucocorticoid receptor (Homo sapiens) (UniProt P04150); experiment: qHTS assay to identify small molecule agonists of the glucocorticoid receptor (GR) signaling pathway (AID 720691; active = well fitted activation curve with a large enough effect in the signal ratio in the repeat runs, not every such curve was filed as active; the % refers to the signal ratio)
Procedure, shortened: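 Fluorescence intensity from LiveBLAzer B/G FRET substrate (2 h, room temperature) reports beta-lactamase expression driven by the glucocorticoid response element in GR-bla HeLa cells after 18 h compound exposure at 37 C.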

[17] = biological target: Glucocorticoid receptor (Homo sapiens) (UniProt P04150); experiment: qHTS assay to identify small molecule antagonists of the glucocorticoid receptor (GR) signaling pathway (AID 720692; active = well fitted inhibition curve with a large enough effect in the signal ratio in the repeat runs, not every such curve was filed as active; the % refers to the signal ratio)
Procedure, shortened: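 HeLa GR-bla cells; cmpd + dex 5 nM final, 18 h 37 C; LiveBLAzer B/G FRET substrate 2 h RT; fluorescence intensity read. Antagonist mode, qHTS.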

[18] = qHTS assay for small molecule disruptors of the mitochondrial membrane potential (AID 720635)
Procedure, shortened: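 HepG2 cells (2,000/well) attached overnight at 37C, then took compound for 1 hr at 37C, 5% CO2. Mito-MPS dye was added for 30 min; fluorescence was read at 490/535 nm (monomers) and 540/590 nm (aggregates).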

[19] = qHTS assay to test for compound auto fluorescence at 535 nm (green) in HEK293 cell free culture (AID 720682)
Procedure, shortened: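 No cells present: wells hold DMEM supplemented with 10% FBS, into which compound or vehicle is pinned. Green emission is then recorded (485 nm excitation, 535 nm emission) and scaled to fluorescein.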

[20] = qHTS assay to test for compound auto fluorescence at 460 nm (blue) in HepG2 cell free culture (AID 720685)
Procedure, shortened: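 Compound (23 nL) or DMSO pinned into cell-free MEM with 10% FBS; blue fluorescence read at 405/460 nm excitation/emission, expressed as auto-fluorescence equivalency to triamterene.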
% is scaled to controls: 0 for no effect and ±100 for the full control effect.

Sequence of Glucocorticoid receptor (Homo sapiens) (P04150 whole entry, looked up): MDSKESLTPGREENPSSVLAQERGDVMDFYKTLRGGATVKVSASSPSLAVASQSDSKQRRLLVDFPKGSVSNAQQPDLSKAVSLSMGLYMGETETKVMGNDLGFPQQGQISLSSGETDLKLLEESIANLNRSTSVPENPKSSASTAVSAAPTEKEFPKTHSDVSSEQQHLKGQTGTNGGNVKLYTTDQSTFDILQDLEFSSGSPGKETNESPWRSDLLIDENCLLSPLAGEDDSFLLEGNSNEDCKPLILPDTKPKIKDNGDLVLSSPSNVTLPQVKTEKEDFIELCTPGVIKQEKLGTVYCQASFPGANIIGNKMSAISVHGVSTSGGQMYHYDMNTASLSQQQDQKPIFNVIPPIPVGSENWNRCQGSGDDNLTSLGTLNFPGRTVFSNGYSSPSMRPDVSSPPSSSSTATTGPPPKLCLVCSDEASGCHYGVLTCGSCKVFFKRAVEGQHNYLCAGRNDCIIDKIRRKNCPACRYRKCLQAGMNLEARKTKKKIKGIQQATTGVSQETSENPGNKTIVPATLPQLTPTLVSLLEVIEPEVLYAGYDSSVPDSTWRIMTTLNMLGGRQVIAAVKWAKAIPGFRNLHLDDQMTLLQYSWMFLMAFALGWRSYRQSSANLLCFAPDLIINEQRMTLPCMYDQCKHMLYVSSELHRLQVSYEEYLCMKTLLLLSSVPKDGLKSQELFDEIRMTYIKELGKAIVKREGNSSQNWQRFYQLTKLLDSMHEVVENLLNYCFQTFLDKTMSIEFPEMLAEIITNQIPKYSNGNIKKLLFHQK

CN(C)C(=O)NC1(c2ccccc2)CCN(CCC[C@]2(c3ccc(Cl)c(Cl)c3)CCCN(C(=O)c3ccccc3)C2)CC1
inactive: Potency [1] | Potency [2] | Potency [3] | Potency [4] | Potency [5] | fluorescence, relative to Rose Bengal [6] -0.128% [at 18.6 µM] | fluorescence, % of fluorescein control [7] 0.0153% [at 18.6 µM] | fluorescence, % of triamterene [8] -0.0808% [at 18.6 µM] | fluorescence, % of fluorescent control [9] -0.621% [at 18.6 µM] | fluorescence, % of fluorescein [10] -0.116% [at 18.6 µM] | fluorescence, % of fluorescent control [11] 0.05% [at 18.6 µM] | fluorescence, % of fluorescent control [12] -0.159% [at 18.6 µM] | fluorescence, % of Rose Bengal [13] -0.0596% [at 18.6 µM] | fluorescence, % of fluorescein control [14] 0.0302% [at 18.6 µM] | fluorescence, % of fluorescent control [15] -0.0586% [at 18.6 µM] | Potency [16] | Potency [17]

Cc1nnc(SCC2=C(C(=O)O)N3C(=O)[C@@H](NC(=O)Cn4cnnn4)[C@H]3SC2)s1
inactive: Potency [2] | Potency [3] | Potency [4] | Potency [5] | Potency [18] | outcome [6] | outcome [7] | outcome [8] | outcome [9] | outcome [10] | outcome [11] | outcome [19] | outcome [12] | outcome [13] | outcome [20] | outcome [14] | outcome [15]

O=C1CCN(c2ccccc2)N1
inactive: Potency [1] | Potency [2] | Potency [3] | Potency [5] | Potency [18] | outcome [6] | outcome [7] | outcome [8] | outcome [9] | outcome [10] | outcome [11] | outcome [12] | outcome [13] | outcome [14] | outcome [15] | Potency [16] | Potency [17]

O=C1C=CC(=O)O1
inactive: Potency [1] | Potency [2] | Potency [3] | Potency [4] | Potency [5] | outcome [6] | outcome [7] | outcome [8] | outcome [9] | outcome [11] | outcome [19] | outcome [12] | outcome [20] | outcome [14] | outcome [15] | Potency [16]

Cc1c(-c2ccccc2)oc2c(C(=O)OCCN3CCCCC3)cccc2c1=O
inactive: Potency [1] | Potency [2] | Potency [3] | Potency [5] | Potency [18] | fluorescence, relative to Rose Bengal [6] 0.822% [at 18.6 µM] | fluorescence, % of fluorescein control [7] 0.273% [at 18.6 µM] | fluorescence, % of triamterene [8] -0.209% [at 18.6 µM] | fluorescence, % of fluorescent control [9] 0.0102% [at 18.6 µM] | fluorescence, % of fluorescent control [11] 0.0764% [at 18.6 µM] | activity change [19] -0.0846% [at 18.6 µM] | fluorescence, % of Rose Bengal [13] -0.137% [at 18.6 µM] | fluorescence, % of fluorescent control [20] -0.115% [at 18.6 µM] | fluorescence, % of fluorescein control [14] 0.0304% [at 18.6 µM] | fluorescence, % of fluorescent control [15] -0.0666% [at 18.6 µM] | Potency [16] | Potency [17]

O=S(=O)(O)C(F)(F)F
inactive: Potency [1] | Potency [2] | Potency [3] | Potency [4] | Potency [5] | outcome [6] | outcome [7] | outcome [8] | outcome [9] | outcome [11] | outcome [19] | outcome [12] | outcome [13] | outcome [20] | outcome [14] | outcome [15] | Potency [16]

CS(=O)(=O)c1ccc([C@@H](O)[C@@H](CF)NC(=O)C(Cl)Cl)cc1
inactive: Potency [1] | Potency [2] | Potency [3] | Potency [5] | Potency [18] | fluorescence, relative to Rose Bengal [6] -0.165% [at 18.6 µM] | fluorescence, % of fluorescein control [7] -0.0021% [at 18.6 µM] | fluorescence, % of triamterene [8] -0.0281% [at 18.6 µM] | fluorescence, % of fluorescent control [9] 0.0865% [at 18.6 µM] | fluorescence, % of fluorescein [10] 0.0111% [at 18.6 µM] | fluorescence, % of fluorescent control [11] 0.0627% [at 18.6 µM] | activity change [19] -0.0234% [at 18.6 µM] | fluorescence, % of fluorescent control [12] -0.0638% [at 18.6 µM] | fluorescence, % of fluorescent control [20] -0.0062% [at 18.6 µM] | fluorescence, % of fluorescein control [14] -0.0102% [at 18.6 µM] | fluorescence, % of fluorescent control [15] -0.0647% [at 18.6 µM] | Potency [16] | Potency [17]

CN(C)CC[C@@H](c1ccc(Cl)cc1)c1ccccn1
inactive: Potency [1] | Potency [3] | Potency [4] | Potency [5] | Potency [18] | outcome [6] | outcome [7] | outcome [8] | outcome [9] | outcome [10] | outcome [11] | outcome [12] | outcome [13] | outcome [20] | outcome [14] | Potency [16] | Potency [17]

CCN(CCCc1ccccc1)CCCc1ccccc1
inactive: Potency [2] | Potency [3] | Potency [4] | Potency [5] | fluorescence, relative to Rose Bengal [6] 0.32% [at 18.6 µM] | fluorescence, % of fluorescein control [7] -0.0397% [at 18.6 µM] | fluorescence, % of triamterene [8] 0.0775% [at 18.6 µM] | fluorescence, % of fluorescent control [9] -0.195% [at 18.6 µM] | fluorescence, % of fluorescein [10] 0.159% [at 18.6 µM] | fluorescence, % of fluorescent control [11] -0.0197% [at 18.6 µM] | activity change [19] 0.0298% [at 18.6 µM] | fluorescence, % of fluorescent control [12] 0.107% [at 18.6 µM] | fluorescence, % of Rose Bengal [13] -0.137% [at 18.6 µM] | fluorescence, % of fluorescein control [14] 0.0299% [at 18.6 µM] | fluorescence, % of fluorescent control [15] -0.0033% [at 18.6 µM]

O=c1oc2c(O)c(O)cc3c(=O)oc4c(O)c(O)cc1c4c23
inactive: Potency [2] | Potency [3] | Potency [4] | Potency [5] | Potency [18] | outcome [6] | outcome [7] | outcome [8] | outcome [9] | outcome [11] | outcome [19] | outcome [12] | outcome [14] | outcome [15] | Potency [16] | Potency [17]

O=C(O)[C@@H]1CSCN1
inactive: Potency [2] | Potency [3] | Potency [4] | Potency [5] | Potency [18] | outcome [6] | outcome [7] | outcome [8] | outcome [9] | outcome [10] | outcome [11] | outcome [19] | outcome [12] | outcome [13] | outcome [20] | outcome [14] | outcome [15] | Potency [16] | Potency [17]

C[C@@H]1CN(c2c(F)c(F)c3c(=O)c(C(=O)O)cn(C4CC4)c3c2F)C[C@H](C)N1
inactive: Potency [2] | Potency [3] | Potency [4] | Potency [5] | Potency [18] | outcome [6] | outcome [7] | outcome [8] | outcome [9] | outcome [10] | outcome [11] | outcome [12] | outcome [13] | outcome [20] | outcome [14] | outcome [15] | Potency [16] | Potency [17]

O=C(O)[C@@H](O)[C@H](O)[C@H](O)[C@@H](O)C(=O)O
inactive: Potency [2] | Potency [3] | Potency [4] | Potency [5] | Potency [18] | outcome [6] | outcome [7] | outcome [8] | outcome [9] | outcome [10] | outcome [11] | outcome [19] | outcome [12] | outcome [13] | outcome [20] | outcome [14] | outcome [15]
